# Laboratory results from PubChem BioAssay AID743445 (Broad Institute, 2014).
# Screen size: about 310,000 compounds; about 1,700 (0.55%) were called active. No stated cut-off is given here; in the data, active means inhibition above about 50%; inactive means the rest. What follows is part of a selection rich in actives, with near analogues and random picks from the rest.
# Biological target: Histone-lysine N-methyltransferase NSD2 (Homo sapiens) (UniProt O96028)
# Experiment: NSD2 histone methyltransferase inhibitors, primary screen, biochemical, AlphaScreen, single concentration, set 2 (AID 743445)
# Details: NSD2 peptide methylation, 120 min, at 12.5 µM, active compounds read high
# Chain of Histone-lysine N-methyltransferase NSD2 (Homo sapiens) (O96028 whole entry, looked up): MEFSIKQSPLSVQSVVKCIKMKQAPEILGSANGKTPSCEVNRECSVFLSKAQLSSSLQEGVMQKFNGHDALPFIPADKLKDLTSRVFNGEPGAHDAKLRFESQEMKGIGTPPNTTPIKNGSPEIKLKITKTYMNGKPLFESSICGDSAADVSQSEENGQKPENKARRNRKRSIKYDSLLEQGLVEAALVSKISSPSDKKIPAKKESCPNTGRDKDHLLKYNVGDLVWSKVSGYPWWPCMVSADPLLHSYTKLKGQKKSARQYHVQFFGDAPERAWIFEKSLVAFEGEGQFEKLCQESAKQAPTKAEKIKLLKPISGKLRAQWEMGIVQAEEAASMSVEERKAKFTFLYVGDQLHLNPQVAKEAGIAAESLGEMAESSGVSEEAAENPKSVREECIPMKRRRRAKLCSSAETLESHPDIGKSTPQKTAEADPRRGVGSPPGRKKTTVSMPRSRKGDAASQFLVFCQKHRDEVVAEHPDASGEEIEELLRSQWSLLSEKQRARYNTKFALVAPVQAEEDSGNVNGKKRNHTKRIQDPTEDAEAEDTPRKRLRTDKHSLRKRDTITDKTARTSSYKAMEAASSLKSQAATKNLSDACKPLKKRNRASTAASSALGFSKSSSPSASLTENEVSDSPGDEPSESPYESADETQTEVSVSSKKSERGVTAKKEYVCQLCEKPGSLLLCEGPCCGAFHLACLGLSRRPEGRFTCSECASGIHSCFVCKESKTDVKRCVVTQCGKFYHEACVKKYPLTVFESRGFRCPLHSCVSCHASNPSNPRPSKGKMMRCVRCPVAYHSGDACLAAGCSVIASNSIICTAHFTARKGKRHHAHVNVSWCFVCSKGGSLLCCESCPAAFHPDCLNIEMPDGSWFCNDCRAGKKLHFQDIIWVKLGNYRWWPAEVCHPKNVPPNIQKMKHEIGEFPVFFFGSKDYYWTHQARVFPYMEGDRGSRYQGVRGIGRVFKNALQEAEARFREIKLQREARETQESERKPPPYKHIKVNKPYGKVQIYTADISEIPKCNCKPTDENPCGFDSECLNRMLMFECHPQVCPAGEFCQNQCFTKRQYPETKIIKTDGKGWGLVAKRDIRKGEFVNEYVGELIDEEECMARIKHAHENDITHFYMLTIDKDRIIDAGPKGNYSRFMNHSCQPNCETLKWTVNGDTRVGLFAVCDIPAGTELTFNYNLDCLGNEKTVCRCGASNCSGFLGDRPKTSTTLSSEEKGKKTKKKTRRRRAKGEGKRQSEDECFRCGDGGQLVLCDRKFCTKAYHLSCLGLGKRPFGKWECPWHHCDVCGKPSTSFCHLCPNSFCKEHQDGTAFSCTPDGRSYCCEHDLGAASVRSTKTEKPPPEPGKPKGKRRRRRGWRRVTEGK
row,Structure (SMILES),inhibition
1,Oc1ccc(CNc2ccccc2O)cc1,85.7% (active)
2,Cc1cc(=O)[nH]c(N/N=C/c2ccc3c(c2)OCCO3)n1,-3.07% (inactive)
3,CCc1nc2ccc(C(=O)NCCNC(C)=O)cn2c1N(CC)Cc1cccc(Br)c1,1.25% (inactive)
4,O=C(Nc1cccnc1Cl)c1cc(-c2cccc(Cl)c2)on1,-7.36% (inactive)
5,CC(NCc1ccco1)C(=O)N1CCCCC1 (configuration not stated),0.508% (inactive)
6,Clc1ccc(C2=CSC3=Nc4cccc5cccc(c45)N23)cc1,125% (active)
7,CCOc1ccc(-n2c(SCC(=O)Nc3cc(C)c(NC(=O)c4ccccc4)cc3OC)nnc2-c2cccc(Cl)c2)cc1,1.66% (inactive)
8,OC(c1ccccc1)c1nc(-c2cnc3ccccc3c2)cs1 (configuration not stated),2.58% (inactive)
9,CC1(C)Cc2c(sc3nnn(Cc4ccc(Cl)cc4Cl)c(=O)c23)CO1,8.41% (inactive)
10,O=C1C(Cl)=C(Oc2ccccc2)C(=O)c2ccccc21,101% (active)
11,Cc1ccnc(N2CCC(C(=O)NC3CCCCCC3)CC2)n1,90.5% (active)
12,O=C(CNS(=O)(=O)c1ccccc1F)N1CCN(c2ccccn2)CC1,-3.13% (inactive)
13,Cc1cccc(OCC(=O)NCCCNC(=O)c2ccccn2)c1,1.46% (inactive)
14,COc1ccc(CCNC(=O)CSc2nc3c([nH]2)c(=O)n(C)c(=O)n3C)cc1,-8.19% (inactive)
15,Cc1ccnc(N2CCCC(C(=O)NC3CC3)C2)n1 (configuration not stated),-1.73% (inactive)
16,O=C(CN1C(=O)c2ccc([N+](=O)[O-])cc2C1=O)Nc1nnc(C2CC2)s1,57.6% (active)
17,O=[N+]([O-])c1ccccc1NCc1ccc(Cl)cc1,7.1% (inactive)
18,O=C(CSc1nnc(-c2ccccn2)n1-c1ccc(Cl)cc1)Nc1ccccc1-c1ccccc1,-2.53% (inactive)
19,CCCC1CCC2(CCCN2CCOC(=O)NCc2ccccc2)CC1 (configuration not stated),-1.02% (inactive)

row,Structure (SMILES),inhibition
1,CCOc1cc2ccccc2cc1C(=O)Nc1ccccn1,-0.208% (inactive)
2,COc1ccc(NC(=O)C2Cc3c(-c4ccc(Cl)cc4)ccnc3O2)cc1 (configuration not stated),54.6% (active)
3,Cc1occc1-c1nnc(SCC(=O)NC2CCCCC2)o1,0.775% (inactive)
4,N#Cc1ccc(CSc2nnc3ccccn23)cc1,-1.73% (inactive)
5,CC1CCN(c2ccc(C(=O)O)cc2NS(=O)(=O)c2ccc(Br)s2)CC1,1.4% (inactive)
6,Cc1[nH][nH]c(=O)c1C(c1ccc(-c2ccc(Cl)cc2)o1)c1c(C)[nH][nH]c1=O,105% (active)
7,COc1ccc(S(=O)(=O)N2CCCC(C(=O)NCCCn3ccnc3)C2)cc1OC (configuration not stated),57.8% (active)
8,Cn1c(=O)c2cc(NC(=O)NCCc3cccs3)ccc2n1Cc1cccc(C(F)(F)F)c1,0.114% (inactive)
9,CCOC(=O)c1c(C)[nH]c(C)c1S(=O)(=O)N(C)CC(=O)Nc1ccccc1C,2.08% (inactive)
10,NC1=CC(=O)C(=O)c2cccnc21,122% (active)
11,O=C(CSc1nc2ccccc2n1Cc1ccccc1Cl)N/N=C\c1c[nH]c2ccccc12,3% (inactive)
12,CCN1CCCC1Cn1cnc2c([nH]c3cc(OC)ccc32)c1=O (configuration not stated),-4.76% (inactive)
13,O=C(CSc1nnc(-c2cccc(Cl)c2)n1Cc1ccco1)Nc1ccc(OCc2ccccc2)cc1,-1.47% (inactive)
14,COC(=O)[C@H](Cc1ccccc1)NC(=O)Nc1ccc(S(N)(=O)=O)cc1,59.7% (active)
15,Cn1ncc2c(Nc3cccc4ccccc34)ncnc21,58.9% (active)
16,O=C(CSc1nc2ccccc2s1)NN=Cc1ccc(O)cc1O,9.45% (inactive)
17,CCCCN(C=O)c1c(CC)nc2c(OCc3ccccc3C(=O)OC)cccn12,2.37% (inactive)
18,COc1cc(NC(=O)c2cc(-c3ccc(F)cc3OC(C)C)n[nH]2)cc(OC)c1OC,-1.66% (inactive)
19,COC(=O)[C@@H](Cc1ccccc1)NC(=O)NCCc1ccccc1,0.664% (inactive)

row,Structure (SMILES),inhibition
1,CC(C)(C)CC(=O)Nc1nc(C(N)Cc2ccc(C(F)(F)F)cc2)cs1 (configuration not stated),14% (inactive)
2,C=CCn1c2c(c3ccccc31)CCC2,1.47% (inactive)
3,O=c1[nH]c(CN2CCOCC2)nc2scc(-c3ccccc3)c12,-2.17% (inactive)
4,Cc1occc1C(=O)N/N=C/c1ccc(-c2cccc([N+](=O)[O-])c2)o1,1.62% (inactive)
5,CCN1CCCC1CNC(=O)c1ccc2c(c1)NC(=O)/C(=C\c1ccccc1F)S2 (configuration not stated),21.8% (inactive)
6,COc1cc(C(=O)Nn2c(CC(C)C)nc3ccccc3c2=O)cc(OC)c1OC,-1.2% (inactive)
7,CN(CC(=O)Nc1ccc(F)cc1)C(=O)c1ccc(-c2ccc(Cl)cc2)o1,-0.366% (inactive)
8,CCN(CC)CCCNC(=O)c1cc(-c2cccc(Cl)c2)on1,63.4% (active)
9,Nc1ccn([C@@H]2O[C@H](C(=O)N[C@H]3CCCCNC3=O)[C@@H](O)[C@H]2O)c(=O)n1,-3.79% (inactive)
10,CCN(CC)CCn1c2ccc(Cl)cc2c2nc(C)sc21,14.7% (inactive)
11,CCOc1ccc(C(c2c(C)[nH][nH]c2=O)c2c(C)[nH][nH]c2=O)cc1OCC,10.6% (inactive)
12,O=C(CN1CCC(NC(=O)NCc2ccccc2)CC1)Nc1ccc2c(c1)OCCO2,-3.14% (inactive)
13,O=C(NCc1cccnc1)c1cc(C2CCCN(C(=O)CCCc3ccccc3)C2)on1 (configuration not stated),-1.28% (inactive)
14,CC1(C(=O)Nc2cccc(Oc3ccccc3)c2)CCN1Cc1ccccc1Cl (configuration not stated),-0.732% (inactive)
15,CCc1nc2c(OCCOc3ccccc3)cccn2c1N(C)C(=O)c1ccc(OC)cc1,-0.87% (inactive)
16,C[C@H]1CCC/C=C/C(=O)c2c(O)cc(O)cc2CC(=O)O1,5.2% (inactive)
17,Cc1ccc(-c2ccc(/C=N/NC(=O)CN3CCOCC3)o2)cc1[N+](=O)[O-],59.9% (active)
18,O=C(CCS(=O)(=O)c1ccccc1)Nc1ccc(Cl)c(Cl)c1,-0.439% (inactive)
19,O=C(NCc1ccco1)C1(c2ccc(Cl)cc2)CCCC1,3.15% (inactive)
